From PubChem BioAssay (Tox21)
Several values for one entry are separate records, joined by “and”; a condition that tells them apart may be missing. Equal entries are not always repeated. Results filed as inconclusive are left out. A call without a number means that no potency is given here. Some structures have more than one record in an assay (separate samples or runs), and their calls can disagree. Activity calls are given as the source filed them. Unless noted, the call rests on the fitted dose curve; in most records, active means well fitted curve in the direction sought with a large enough effect in the repeat runs; inconclusive means weak or mixed curves; inactive means no such curve, though single readings can be large; an effect the other way counts as inactive or inconclusive.

How the values were obtained:
[1] = qHTS assay for small molecule agonists of the p53 signaling pathway (AID 651631; calls by dose curve; further: nearly all actives have a fitted effect of over 15% in size; further: potency means the concentration at half of the fitted maximal effect); conditions: HCT-116 p53RE-bla reporter, beta-lactamase FRET ratio, 16 h; series mostly up to 73.3 µM
In short: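 Agonist mode screen using a stably integrated beta-lactamase gene under p53 response elements in HCT-116 cells. Compound exposure lasts 16 h at 37 °C; fluorescence intensity is measured following 2 h FRET substrate loading.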

[2] = qHTS assay for small molecules that induce genotoxicity in human embryonic kidney cells expressing luciferase-tagged ATAD5 (AID 651632); conditions: HEK293T ATAD5-luciferase induction, 16 h; series mostly up to 83.3 µM; further: nearly all actives have a fitted effect of over 15% in size; further: potency means the concentration at half of the fitted maximal effect
In short: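 Luminescent reporter readout, HEK293T ATAD5-luc line: 16 hr drug exposure (37C, 5% CO2) followed by Amplite, 30 min RT.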

[3] = qHTS assay for small molecules that induce genotoxicity in human embryonic kidney cells expressing luciferase-tagged ATAD5 - cell viability (AID 651634; calls by dose curve; further: nearly all actives have a fitted effect of over 25% in size; further: potency means the concentration at half of the fitted maximal effect); conditions: HEK293T ATAD5-luc cells viability, CellTiter-Fluor, 15.5 h; series mostly up to 83.3 µM
In short: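 Viability read: CellTiter-Fluor fluorescence, 30 min at 37C. Cells: HEK293T, luciferase-tagged ATAD5. Exposure: 15.5 hr, 37C, 5% CO2, compound or DMSO vehicle.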

[4] = qHTS assay for small molecule disruptors of the mitochondrial membrane potential - cell viability (AID 720634; calls by dose curve; further: nearly all actives have a fitted effect of over 20% in size; further: potency means the concentration at half of the fitted maximal effect); conditions: HepG2 viability, ATP luminescence (CellTiter-Glo), 1 h; series mostly up to 83.2 µM
In short: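 HepG2, 1 hr compound, 37 C. ATP luminescence via CellTiter-Glo, 30 min RT, same well as m-MPI.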

[5] = qHTS assay to test for compound auto fluorescence at 590 nm (red) in HepG2 cells (AID 720674); conditions: HepG2 autofluorescence, red 540/590 nm, 1 h; series mostly up to 91.3 µM
In short: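 Compound auto-fluorescence is scored relative to Rose Bengal sodium, measured at 540/590 nm in live HepG2 cultures after 1 hr compound contact (37 C, 5% CO2).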

[6] = qHTS assay to test for compound auto fluorescence at 535 nm (green) in HepG2 cells (AID 720675); conditions: green autofluorescence 485/535 nm, 1 h; series mostly up to 91.3 µM
[7] = qHTS assay to test for compound auto fluorescence at 460 nm (blue) in HEK293 cells (AID 720678); conditions: blue autofluorescence 405/460 nm; series mostly up to 91.3 µM
In short: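 Blue read-out at excitation 405 nm and emission 460 nm follows overnight compound exposure of HEK293 cells at 37C in 5% CO2. Activity is given as auto fluorescence equivalency to triamterene.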

[8] = qHTS assay to test for compound auto fluorescence at 590 nm (red) in HEK293 cells (AID 720679); conditions: red autofluorescence 540/590 nm; series mostly up to 91.3 µM
In short: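 Red channel, Ex/Em 540/590nm; signal expressed as equivalency to Rose Bengal sodium. HEK293, 2,000 cells/well, 10% dialyzed FBS; 23 nL compound pinned after 4-5 hr attachment; overnight 37C/5% CO2 before reading.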

[9] = qHTS assay for small molecule agonists of the p53 signaling pathway - cell viability (AID 651633; calls by dose curve; further: nearly all actives have a fitted effect of over 30% in size; further: potency means the concentration at half of the fitted maximal effect); conditions: p53RE-bla HCT-116 viability, ATP luminescence, 16 h; series mostly up to 83.3 µM
In short: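 p53RE-bla cells, seeded at 4,000 per well and rested 5 h at 37 C/5% CO2, received compounds in DMSO for 16 h at 37 C. CellTiter-Glo was then added, and luminescence was read after 30 min at room temperature to gauge cytotoxicity.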

[10] = qHTS assay for small molecule disruptors of the mitochondrial membrane potential (AID 720635); conditions: HepG2 mitochondrial membrane potential, Mito-MPS dye ratio; series mostly up to 83.2 µM; further: potency means the concentration at half of the fitted maximal effect
In short: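 HepG2 cells (2,000/well) attached overnight at 37C, then took compound for 1 hr at 37C, 5% CO2. Mito-MPS dye was added for 30 min; fluorescence was read at 490/535 nm (monomers) and 540/590 nm (aggregates).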

Compound	Potency [1]	Potency [2]	Potency [3]	Potency [4]	outcome [5]	Potency [6]	Potency [7]	outcome [8]	Potency [9]	Potency [10]
Oc1c(Cl)cc(Cl)cc1Sc1cc(Cl)cc(Cl)c1O	11.9 µM (active) and 34.9 µM (active) and 21.7 µM (active)	inactive	11.9 µM (active) and 30.7 µM (active) and 48.6 µM (active)	13.7 µM (active) and inactive	inactive	inactive	inactive	inactive		
C=CC(=O)OCCCCCCOC(=O)C=C	11 µM (active)		31 µM (active)	inactive	inactive		inactive	inactive	inactive	
C1COC(NC(C2CC2)C2CC2)=N1		inactive	inactive	inactive	inactive	inactive	inactive	inactive	inactive	
Oc1ccc(Cl)cc1Cc1cc(Cl)ccc1O		inactive	inactive	6.68 µM (active) and 221 nM (active)	inactive	inactive	inactive	inactive	18.8 µM (active) and 55.5 µM (active) and 43.3 µM (active)	1.88 µM (active) and 1.24 µM (active) and 1.22 µM (active)
CC(C)(C)c1cc(C(C)(C)C)c(O)c(C(C)(C)C)c1		inactive	inactive	inactive	inactive	inactive	inactive	inactive	34.4 µM (active)	17.2 µM (active) and 27.3 µM (active)
CCCCCCCCCCCCCC[P+](CCCC)(CCCC)CCCC		inactive	30.5 µM (active) and 27.3 µM (active)	34.2 µM (active) and 24.3 µM (active)	inactive	inactive	inactive	inactive	24.2 µM (active) and 15.4 µM (active)	542 nM (active) and 486 nM (active)
c1cc(C(c2ccc(OCC3CO3)cc2)C(c2ccc(OCC3CO3)cc2)c2ccc(OCC3CO3)cc2)ccc1OCC1CO1 (stereo unspecified)		inactive	inactive	inactive	inactive		inactive	inactive	inactive	inactive
O=C(OCc1ccccc1)c1ccc(O)cc1	inactive		inactive		inactive	inactive	inactive	inactive	inactive	13.3 µM (active) and 15.4 µM (active)
CC(=O)CC(=O)Nc1ccc2[nH]c(=O)[nH]c2c1		inactive	inactive	inactive	inactive	inactive	inactive	inactive	inactive	
CCCCC(CC)COC(=O)CC(C(=O)OCC(CC)CCCC)S(=O)(=O)O (stereo unspecified)		inactive	inactive	inactive	inactive	inactive	inactive	inactive	29.8 µM (active) and 58.8 µM (active) and 61.1 µM (active)	
CC(=O)Nc1ccc(C(=O)CCl)cc1	inactive and 24.3 µM (active)	inactive and 24.3 µM (active)		inactive and 27.3 µM (active)	inactive		inactive	inactive	inactive and 30.6 µM (active)	inactive and 27.3 µM (active)
BrC1CCC(Br)C(Br)CCC(Br)C(Br)CCC1Br (stereo unspecified)		inactive	inactive	inactive	inactive		inactive	inactive	15.3 µM (active) and 25.9 µM (active)	3.84 µM (active) and 9.19 µM (active)
Cc1c(O)cccc1C(=O)N[C@@H](CSc1ccccc1)[C@H](O)CN1C[C@H]2CCCC[C@H]2C[C@H]1C(=O)NC(C)(C)C		inactive	21.1 µM (active) and 23.7 µM (active)	inactive	inactive	inactive	inactive	inactive	21.1 µM (active)	
CN(C)c1ccc2nc3ccc(=[N+](C)C)cc-3sc2c1		inactive	11.9 µM (active) and 2.94 µM (active) and 48.6 µM (active)	10.6 µM (active) and 23.4 µM (active) and 61.1 µM (active)	inactive	inactive	inactive	inactive	3.35 µM (active)	2.37 µM (active) and 830 nM (active) and 1.37 µM (active)
CNCCC(Oc1ccc(C(F)(F)F)cc1)c1ccccc1 (stereo unspecified)	53.8 µM (active)		inactive		inactive		inactive	inactive	60.3 µM (active)	
CCC(C)(C)C(=O)O[C@H]1C[C@@H](C)C=C2C=C[C@H](C)[C@H](CC[C@@H]3C[C@@H](O)CC(=O)O3)[C@H]21		inactive	inactive		inactive	inactive	inactive	inactive	inactive and 61.1 µM (active)	
NC(=Nc1ccccc1)Nc1ccccc1		15 µM (active)	inactive	inactive	inactive		inactive	inactive	inactive	
Nc1ccc(O)cc1				31.8 µM (active)	inactive	inactive	inactive	inactive	26.6 µM (active) and 30.6 µM (active) and 31.8 µM (active)	841 nM (active) and 3.06 µM (active) and 897 nM (active)
c1ccc2c(c1)-c1cccc3c1c-2cc1ccccc13		inactive	inactive	17.2 µM (active)	inactive	inactive	inactive	inactive		13.4 µM (active) and 13.7 µM (active)
O=C1NCC2(CCN(CCc3ccccc3)CC2)O1		inactive	inactive	inactive	inactive	inactive	inactive	inactive	inactive	
O=C(Nc1ccccc1SSc1ccccc1NC(=O)c1ccccc1)c1ccccc1		inactive			inactive	inactive	inactive	inactive	inactive	7.74 µM (active) and 15.4 µM (active)
CN(C)c1ccc(C(=C2C=CC(=[N+](C)C)C=C2)c2ccccc2)cc1		inactive		inactive and 17.2 µM (active)	inactive		inactive	inactive	23.7 µM (active) and 273 nM (active)	
COc1ccc(CCN2CCC(Nc3nc4ccccc4n3Cc3ccc(F)cc3)CC2)cc1			26.6 µM (active) and 44.2 µM (active)	49.6 µM (active)	inactive	inactive	inactive	inactive	26.6 µM (active) and 11.1 µM (active)	
Cc1ccc(S(=O)(=O)Oc2ccc(N=Nc3ccc(-c4ccc(N=Nc5c(O)ccc6cc(S(=O)(=O)O)cc(S(=O)(=O)O)c56)c(C)c4)cc3C)cc2)cc1			54.7 µM (active) and 20 µM (active)	inactive	inactive	inactive	inactive	inactive	inactive	
c1ccc2cc3c(ccc4ccccc43)cc2c1		68.8 µM (active)	inactive		inactive		inactive	inactive	inactive	
